Data on 13 compounds can be found in PubChem BioAssay (NCI).

Some test systems named below: NCI-H23 lung; NCI-H226 lung; NCI-H322M lung; HOP-62 NSCLC; NCI-H460 lung; HOP-92 NSCLC; NCI-H522 lung; A549/ATCC NSCLC; 786-0 renal; COLO 205 colon.
Assay in all cases: NCI-60 one-dose screen, 48 h (100 = growth as untreated, 0 = no growth, -100 = all killed)
Common to all, as to details: 10 µM unless noted

Compounds without any hit were thinned out: in the full panel of roughly 83,000, 20% have a hit.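 In brief: 96-well plates, 48 h treatment, single concentration, percent growth endpoint.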 A number with no mark means an inactive call. Calls of active or inactive are those of the source. How the source made its calls: active means growth percent below 10; inactive means the rest.

As to `O=S(=O)(O)CCl`, the growth with NCI-H23 lung is 97.2%; with NCI-H226 lung, 106%; with NCI-H322M lung, 105%; with HOP-62 NSCLC it was 112%; with NCI-H460 lung, 113%; in the test on HOP-92 NSCLC, 106%. The growth is 77.8% with NCI-H522 lung, 103% in the test with A549/ATCC NSCLC, 99.1% in the test on 786-0 renal and 113% in the test on COLO 205 colon.

For the compound `COc1cccc(/C=C/c2c(C(=O)O)cccc2[N+](=O)[O-])c1OC`, the growth in the test with NCI-H23 lung was 104%; with NCI-H226 lung, 99.5%; with NCI-H322M lung, 107%; with HOP-62 NSCLC, 95.5%; in the test on NCI-H460 lung, 104%; in the test with HOP-92 NSCLC, 89.1%. Further, the growth in the test on NCI-H522 lung was 113%; in the test on A549/ATCC NSCLC, 103%; with 786-0 renal it was 99.1%; in the test with COLO 205 colon, 100%.

Turning to `Cc1ccc2nc(-c3c(N)n[nH]c3CCCO)[nH]c(=O)c2c1`, the growth in the test with NCI-H23 lung is 105%; with NCI-H226 lung, 97.5%; in the test with NCI-H322M lung it was 107%; with HOP-62 NSCLC, 92.1%; with NCI-H460 lung, 110%; in the test with HOP-92 NSCLC, 82.8%. In addition, the growth with NCI-H522 lung is 114%; in the test on A549/ATCC NSCLC, 103%; in the test with 786-0 renal, 101%; in the test with COLO 205 colon it was 105%.

For the compound `Clc1nc2ccccc2nc1CI`, the growth is 86% in the test on NCI-H23 lung; 68.2% in the test with NCI-H226 lung; 89.9% with NCI-H322M lung; 105% with HOP-62 NSCLC; 108% in the test on NCI-H460 lung; 90.9% in the test with HOP-92 NSCLC. The figures for the growth with NCI-H522 lung, with A549/ATCC NSCLC and in the test on 786-0 renal were 3.79% (active), 117% and 101%, respectively.

Regarding `Nc1c(C(=O)Nc2ccccc2)sc2nc3c(cc12)CN(Cc1ccccc1)CC3`, the growth is 79.1% in the test with NCI-H23 lung; 45.2% with NCI-H226 lung; 50% with NCI-H322M lung; 52.1% with HOP-62 NSCLC; 32.8% with NCI-H460 lung; 20.2% with HOP-92 NSCLC. For the same compound, the growth in the test with NCI-H522 lung is 80.2%; with A549/ATCC NSCLC, 54.2%; with 786-0 renal it was 28.8%.

For the compound `COc1ccc(C(=O)/C=C/c2cc(C(=O)c3cc(OC)c(OC)c(OC)c3)ccc2OC)cc1`, the growth is 72.9% in the test on NCI-H23 lung; 90.7% in the test on NCI-H226 lung; 91.5% in the test with NCI-H322M lung; 100% in the test on HOP-62 NSCLC; 88.6% in the test with NCI-H460 lung; 70.5% in the test on HOP-92 NSCLC. In addition, the growth was -0.114% (active) with NCI-H522 lung, 85.3% with A549/ATCC NSCLC and 89.4% in the test on 786-0 renal.

Consider `O=C1NCC(c2cc3ccccc3[nH]c2=O)Nc2ccccc21` (stereo unspecified), for which the growth in the test with NCI-H23 lung is 97.4%; in the test with NCI-H226 lung, 98.4%; in the test with NCI-H322M lung it was 100%; in the test with HOP-62 NSCLC, 90.6%; with NCI-H460 lung, 105%; in the test on HOP-92 NSCLC, 104%. Moreover, the values for the growth in the test on NCI-H522 lung, in the test with A549/ATCC NSCLC and in the test on 786-0 renal were 88.6%, 92.4% and 100%, respectively.

Regarding `COc1ccc(Cn2c(SC)nc(=O)n(Cc3ccc(Cl)cc3)c2=O)cc1`, the growth was 93.7% in the test on NCI-H23 lung; 106% with NCI-H226 lung; 90.2% with NCI-H322M lung; 94.6% in the test on HOP-62 NSCLC; 103% in the test with NCI-H460 lung; 90% in the test on HOP-92 NSCLC. In addition, the growth in the test with NCI-H522 lung is 93.9%; in the test on A549/ATCC NSCLC it was 87.9%; in the test with 786-0 renal it was 98.7%.

Turning to `Cc1ccc2nc(-c3c(CCCO)noc3N)[nH]c(=O)c2c1`, the growth in the test on NCI-H23 lung is 130%; in the test with NCI-H226 lung, 99.9%; in the test with NCI-H322M lung, 89.6%; in the test on HOP-62 NSCLC, 103%; in the test with NCI-H460 lung, 108%; in the test on HOP-92 NSCLC, 65.7%. Further, the growth in the test on NCI-H522 lung was 103%; in the test with A549/ATCC NSCLC, 101%; in the test with 786-0 renal, 98.6%.

For the compound `CNC(C)=O`, the growth was 95.3% in the test with NCI-H23 lung; 95.1% with NCI-H226 lung; 92% in the test on NCI-H322M lung; 94.4% in the test on HOP-62 NSCLC; 106% in the test on NCI-H460 lung; 103% in the test on HOP-92 NSCLC. Moreover, the growth with NCI-H522 lung was 89%; in the test with A549/ATCC NSCLC, 92.1%; in the test on 786-0 renal it was 106%.

`Cn1c(C(N)=O)cc2c1-c1nc(NC3CCCCC3)ncc1CCC2`: the growth in the test with NCI-H23 lung was 93.7%; with NCI-H226 lung, 70.9%; in the test on NCI-H322M lung it was 110%; with HOP-62 NSCLC it was 90%; in the test with NCI-H460 lung, 94.3%; in the test with HOP-92 NSCLC, 6.02% (active). The growth with NCI-H522 lung was 94.9%; in the test with A549/ATCC NSCLC, 92.2%; in the test with 786-0 renal it was 91.2%; in the test with COLO 205 colon, 113%.

Turning to `CCOC(=O)c1cc(/C(=N\O)c2cc(OC)c(OC)c(OC)c2)n2c(C)cccc12`, the growth in the test with NCI-H23 lung was 59.3%; with NCI-H226 lung, 78.8%; with NCI-H322M lung, 59.2%; in the test with HOP-62 NSCLC it was 36.2%; in the test on NCI-H460 lung, 15.3%; with HOP-92 NSCLC, 54.6%. Besides, the growth in the test on NCI-H522 lung was -3.5% (active); in the test on A549/ATCC NSCLC, 48%; in the test with 786-0 renal, 26.3%.

For the compound `Nc1cccc2c1CN(C1CCC(=O)NC1=O)C2=O` (stereo unspecified), the growth with NCI-H23 lung was 99.4%; with NCI-H226 lung, 108%; in the test on NCI-H322M lung it was 111%; in the test with HOP-62 NSCLC, 106%; with NCI-H460 lung, 102%; with HOP-92 NSCLC, 22.6%. The growth in the test with NCI-H522 lung was 56%; with A549/ATCC NSCLC, 106%; with 786-0 renal it was 107%.
